# For some of these results: Results with a measured potency or affinity are listed apart. The list shows a part of the results. Records with an inconclusive call do not appear. Calls of active or inactive are those of the source. Unless noted, how the calls were made is not given here.
# What was measured:
# [1] = A549 cell cytotoxicity, dose response, cytotoxicity control, plate reader, cherry-pick, antagonist series (AID 743412);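 further: 0% = neutral control wells and -100% = positive control wells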
# [2] = Ring1 mRNA increase in mouse ESCs, confirmation, esBAF inhibitor project, cell-based, mouse ESC, RT-qPCR, cherry-pick (AID 743176;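 active means Ring1 gene expression raised more than 2-fold over untreated cells in both replicates at either tested dose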;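 further: Ring1 transcript normalised to actin housekeeping signal by TaqMan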); settings: mouse ESC E14, Ring1 mRNA RT-qPCR fold change, stronger effect = higher value
# [3] = Fgf4 mRNA decrease in mouse ESCs, confirmation, esBAF inhibitor project, cell-based, mouse ESC, RT-qPCR, cherry-pick (AID 743177;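 active means Fgf4 expression under 0.8 fold of control in both repeat measurements at one or both tested doses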;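 further: Fgf4 transcript normalised to actin in duplex TaqMan qPCR; cells exposed to compound for 24 h before lysis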); settings: mouse ESC E14, Fgf4 mRNA qPCR fold change, stronger effect = lower value
# [4] = esBAF inhibition via Bmi1 de-repression, confirmation, cell-based, RT-qPCR, mouse ESC, single point, cherry-pick (AID 743180;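 active means Bmi1 expression fold change above 6 at either tested concentration, seen in replicate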); settings: mouse ESC E14, Bmi1 mRNA qPCR fold, stronger effect = higher value
# [5] = A549 cell cytotoxicity, cytotoxicity control, plate reader, single point, cherry-pick (AID 743188); settings: at 25 µM
# [6] = HepG2 cell cytotoxicity, cytotoxicity control, plate reader, single point, cherry-pick (AID 743189; in the data active means activity change below about -50%); settings: at 25 µM, stronger effect = lower value
# [7] = HEK293 cell cytotoxicity, cytotoxicity control, plate reader, single point, cherry-pick (AID 743190; in the data active means activity change below about -38%, passing the limit was not always enough); settings: at 25 µM
smiles,measurement,setting,value
COc1ccc(NC(=O)Nc2cccc([N+](=O)[O-])c2)cc1Cl,outcome,[1],inactive
C=CCN1CCN(C(=O)CCCc2ccccc2)CC1,outcome,[1],inactive
O=C(NCCc1ccccc1)c1ccc2c(c1)OCCO2,outcome,[1],inactive
COc1ccc(-c2csc(NC(=O)c3ccc(OCC(=O)N4CCOCC4)c(OC)c3)n2)cc1,outcome,[1],inactive
COc1ccccc1CCn1cnc(-c2ccccc2OC)c1C(C)C,outcome,[1],inactive
Cc1ccc(-c2csc(Nc3ccccn3)n2)cc1,outcome,[1],inactive
COc1cc2ccccc2cc1C(=O)Nc1ccccc1C,fold change,"[2]; Ring1 fold increase, at 7 µM",1.25
same,fold change,[2]; at 33 µM,0.965 (inactive)
same,Fgf4 expression fold change,"[3]; Fgf4 expression, at 7 µM",0.978
same,Fgf4 expression fold change,[3]; at 33 µM,0.878 (inactive)
same,fold change,"[4]; Bmi1 de-repression, at 7 µM",1.37
same,fold change,[4]; at 33 µM,1.49 (inactive)
same,cell viability change % (negative = cytotoxic),[5],-15.3% (inactive)
same,"activity change, negative = inhibition",[6],-26.3% (inactive)
same,"activity change, negative = inhibition",[7],-24.6% (inactive)
CCS(=O)(=O)n1nc(-c2ccc(OC)cc2)nc1SC,fold change,"[2]; Ring1 fold increase, at 7 µM",1.25
same,fold change,[2]; at 33 µM,1.01 (inactive)
same,Fgf4 expression fold change,"[3]; Fgf4 expression, at 7 µM",0.938
same,Fgf4 expression fold change,[3]; at 33 µM,1.05 (inactive)
same,fold change,"[4]; Bmi1 de-repression, at 7 µM",1.24
same,fold change,[4]; at 33 µM,1.6 (inactive)
same,cell viability change % (negative = cytotoxic),[5],-13.7% (inactive)
same,"activity change, negative = inhibition",[6],-11.2% (inactive)
same,"activity change, negative = inhibition",[7],-16.8% (inactive)
COC(=O)/C(=C1\Oc2ccc(C(C)(C)C)cc2S1)C(F)(F)F,fold change,"[2]; Ring1 fold increase, at 7 µM",1.4
same,fold change,[2]; at 33 µM,1.09 (inactive)
same,Fgf4 expression fold change,"[3]; Fgf4 expression, at 7 µM",1.06
same,Fgf4 expression fold change,[3]; at 33 µM,0.881 (inactive)
same,fold change,"[4]; Bmi1 de-repression, at 7 µM",1.51
same,fold change,[4]; at 33 µM,1.42 (inactive)
same,cell viability change % (negative = cytotoxic),[5],-9.79% (inactive)
same,"activity change, negative = inhibition",[6],-31.4% (inactive)
same,"activity change, negative = inhibition",[7],0.258% (inactive)
CCc1sc(C(=O)N2CCN(CC(=O)Nc3cccc(F)c3)CC2)cc1C,fold change,"[2]; Ring1 fold increase, at 7 µM",1.14
same,fold change,[2]; at 33 µM,1.01 (inactive)
same,Fgf4 expression fold change,"[3]; Fgf4 expression, at 7 µM",1.11
same,Fgf4 expression fold change,[3]; at 33 µM,0.972 (inactive)
same,fold change,"[4]; Bmi1 de-repression, at 7 µM",1.34
same,fold change,[4]; at 33 µM,1.56 (inactive)
same,cell viability change % (negative = cytotoxic),[5],0.0417% (inactive)
same,"activity change, negative = inhibition",[6],-21.7% (inactive)
same,"activity change, negative = inhibition",[7],-24% (inactive)
COc1ccc(-n2ncc3c(N4CCC(C)CC4)ncnc32)cc1,outcome,[1],inactive
O=C(c1noc2c1CCCC2)N1CCc2ccccc2C1,fold change,"[2]; Ring1 fold increase, at 7 µM",1.38
same,fold change,[2]; at 33 µM,1.19 (inactive)
same,Fgf4 expression fold change,"[3]; Fgf4 expression, at 7 µM",1.06
same,Fgf4 expression fold change,[3]; at 33 µM,1.15 (inactive)
same,fold change,"[4]; Bmi1 de-repression, at 7 µM",1.08
same,fold change,[4]; at 33 µM,1.13 (inactive)
same,cell viability change % (negative = cytotoxic),[5],-13.7% (inactive)
same,"activity change, negative = inhibition",[6],0.136% (inactive)
same,"activity change, negative = inhibition",[7],-12.4% (inactive)
COc1ccc(-n2nnnc2-c2nc3ccccc3s2)cc1,outcome,[1],inactive
COc1ccc(Nc2ccc3ccccc3c2)cc1,fold change,"[2]; Ring1 fold increase, at 7 µM",1.4
same,fold change,[2]; at 33 µM,1.14 (inactive)
same,fold change,"[4]; Bmi1 de-repression, at 7 µM",1.37
same,fold change,[4]; at 33 µM,2.11 (inactive)
same,cell viability change % (negative = cytotoxic),[5],-5.46% (inactive)
same,"activity change, negative = inhibition",[6],10% (inactive)
same,"activity change, negative = inhibition",[7],-0.0365% (inactive)
C/C(=C\C(=O)c1cccnc1)Nc1ccc(C)c(C)c1,fold change,"[2]; Ring1 fold increase, at 7 µM",1.22
same,fold change,[2]; at 33 µM,1.07 (inactive)
same,Fgf4 expression fold change,"[3]; Fgf4 expression, at 7 µM",1.06
same,Fgf4 expression fold change,[3]; at 33 µM,0.903 (inactive)
same,fold change,"[4]; Bmi1 de-repression, at 7 µM",1.46
same,fold change,[4]; at 33 µM,1.59 (inactive)
same,cell viability change % (negative = cytotoxic),[5],-3.61% (inactive)
same,"activity change, negative = inhibition",[6],12.6% (inactive)
same,"activity change, negative = inhibition",[7],-0.923% (inactive)
O=C(CCNC(=O)c1ccccc1)Nc1nc2ccccc2s1,fold change,"[2]; Ring1 fold increase, at 7 µM",1.2
same,fold change,[2]; at 33 µM,0.581 (inactive)
same,Fgf4 expression fold change,"[3]; Fgf4 expression, at 7 µM",0.839
same,Fgf4 expression fold change,[3]; at 33 µM,0.653 (active)
same,fold change,"[4]; Bmi1 de-repression, at 7 µM",1.36
same,fold change,[4]; at 33 µM,1.77 (inactive)
same,cell viability change % (negative = cytotoxic),[5],-14% (inactive)
same,"activity change, negative = inhibition",[6],11.7% (inactive)
same,"activity change, negative = inhibition",[7],-12.3% (inactive)
COc1ccc(-c2csc(Nc3cccc(C)n3)n2)cc1OC,fold change,"[2]; Ring1 fold increase, at 7 µM",1.32
same,fold change,[2]; at 33 µM,1.24 (inactive)
same,fold change,"[4]; Bmi1 de-repression, at 7 µM",1.47
same,fold change,[4]; at 33 µM,2.28 (inactive)
same,cell viability change % (negative = cytotoxic),[5],-8.92% (inactive)
same,"activity change, negative = inhibition",[6],29% (inactive)
same,"activity change, negative = inhibition",[7],4.06% (inactive)
COc1ccc(/C=N/OCc2ccccc2C#N)c(OC)c1,fold change,"[2]; Ring1 fold increase, at 7 µM",1.08
same,fold change,[2]; at 33 µM,0.981 (inactive)
same,fold change,"[4]; Bmi1 de-repression, at 7 µM",1.34
same,fold change,[4]; at 33 µM,1.44 (inactive)
same,cell viability change % (negative = cytotoxic),[5],-7.58% (inactive)
same,"activity change, negative = inhibition",[6],-31.8% (inactive)
same,"activity change, negative = inhibition",[7],-7.24% (inactive)
Cc1ccc(-c2nc(-c3ccncc3)no2)cc1C,outcome,[1],inactive
COc1ccc2sc(NC(=O)c3ccco3)nc2c1,outcome,[1],inactive
Clc1cccc(Cl)c1Cn1nnc(-c2cccs2)n1,fold change,"[2]; Ring1 fold increase, at 7 µM",1.24
same,fold change,[2]; at 33 µM,0.998 (inactive)
same,Fgf4 expression fold change,"[3]; Fgf4 expression, at 7 µM",1.02
same,Fgf4 expression fold change,[3]; at 33 µM,0.892 (inactive)
same,fold change,"[4]; Bmi1 de-repression, at 7 µM",1.24
same,fold change,[4]; at 33 µM,1.5 (inactive)
same,cell viability change % (negative = cytotoxic),[5],-14.2% (inactive)
same,"activity change, negative = inhibition",[6],-32% (inactive)
same,"activity change, negative = inhibition",[7],-18.7% (inactive)

# Source: PubChem BioAssay
